Source: PubChem
HepG2 tox: qHTS for Inhibitors of TGF-b: Cytotox Counterscreen. HepG2 CAGA-GFP viability, ATP luminescence, 18 h. Potency, µM (doses to about 46.1 µM), usual class: cytotoxic. 410,000 compounds, 0.76% hits. AID 588856, 2011
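HepG2 CAGA-GFP cells (1000/well, DMEM with 1% FBS) received compound, then TGF-beta at 500 pg/mL final, and were incubated 18 hours at 37 degrees C. Viability was read by CellTiter-Glo luminescence. Media-only wells were set as complete cell-killing and DMSO as no toxicity.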
TDP1 cell noCPT: qHTS for Inhibitors of human tyrosyl-DNA phosphodiesterase 1 (TDP1): qHTS in cells in absence of CPT | Potency, µM (doses to about 46.2 µM), hits mostly inhibitors | DT40 Tdp1-/- hTDP1 cells, no CPT, ATP luminescence, 48 h | 420,000 compounds, 15% hits | AID 686978, 2013; note: nearly all actives have a fitted effect of over 55% in size
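Readout: luminescence from CellTiter-Glo after 30 min in the dark at RT. Cells: DT40 Tdp1-/- with stable hTDP1, 400/well. Exposure: compounds alone, ≥48 hr, 37 °C.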
TDP1 cell CPT: qHTS for Inhibitors of human tyrosyl-DNA phosphodiesterase 1 (TDP1): qHTS in cells in presence of CPT | chicken DT40 Tdp1-/-;hTDP1 cells + 20 nM CPT, ATP luminescence, 48 h | Potency, µM (doses to about 46.2 µM), actives largely listed as inhibitors | AID 686979, 2013 | 420,000 compounds, 12% hits; note: nearly all actives have a fitted effect of over 55% in size
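Chicken DT40 Tdp1-/- cells stably complemented with human TDP1 were seeded at 400 cells/well in medium containing 20 nM camptothecin, exposed to pin-transferred compounds, and grown at 37 °C for at least 48 hr. Viability was read as ATP luminescence.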
TGFb inhibitor: qHTS for Inhibitors of TGF-b | HepG2 CAGA-GFP TGF-b/SMAD3 reporter, GFP fluorescence, 18 h; TGF-beta stimulated, 500 pg/mL final | Potency, µM (top dose mostly 46.1 µM), most hits filed as inhibitors | 410,000 compounds, 1.2% hits | AID 588855, 2011; note: nearly all actives have a fitted effect of over 65% in size
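TGF-beta reporter screen: HEPG2 CAGA-GFP, 1% FBS, 500 pg/mL TGF-beta final, 18 h; per-cell GFP summed per well; curves fitted and categorized by class.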
TDP1 block: qHTS Assay for Inhibitors of Tyrosyl-DNA Phosphodiesterase (TDP1) | Potency, µM (series often up to 130 µM), actives largely listed as inhibitors | 350,000 compounds, 0.28% hits | recombinant TDP1, AlphaScreen DNA substrate cleavage; note: nearly all actives have a fitted effect of over 40% in size
Target sequence (Q9NUW8 whole entry, looked up): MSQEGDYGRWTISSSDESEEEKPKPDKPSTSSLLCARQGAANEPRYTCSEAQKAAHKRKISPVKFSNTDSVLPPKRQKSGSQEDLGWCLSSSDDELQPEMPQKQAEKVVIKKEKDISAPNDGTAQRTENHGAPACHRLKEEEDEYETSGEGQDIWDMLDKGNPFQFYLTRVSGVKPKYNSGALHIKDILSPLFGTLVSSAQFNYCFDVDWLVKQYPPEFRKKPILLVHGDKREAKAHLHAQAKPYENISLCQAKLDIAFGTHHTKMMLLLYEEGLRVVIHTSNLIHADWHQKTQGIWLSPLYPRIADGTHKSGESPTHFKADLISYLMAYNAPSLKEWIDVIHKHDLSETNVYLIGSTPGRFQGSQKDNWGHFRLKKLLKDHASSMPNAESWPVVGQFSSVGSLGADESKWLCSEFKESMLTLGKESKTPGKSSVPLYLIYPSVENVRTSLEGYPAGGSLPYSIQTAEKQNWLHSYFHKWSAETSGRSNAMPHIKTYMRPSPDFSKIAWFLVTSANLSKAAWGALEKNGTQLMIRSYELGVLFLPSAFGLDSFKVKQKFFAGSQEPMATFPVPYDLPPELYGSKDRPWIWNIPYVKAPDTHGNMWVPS
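Recombinant E. coli-expressed Tdp1 (1 nM) preincubated with compound 15 min at RT, then 5'-biotin/3'-phosphotyrosine-FITC DNA substrate (15 nM) added for 5 min. AlphaScreen beads (10 ug/ml) added, 10 min RT; tyrosine-FITC cleavage read as signal loss.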
IL-1B inflam inh: qHTS for Inhibitors of Inflammasome Signaling: IL-1-beta AlphaLISA Primary Screen; THP-1 LPS/ATP IL-1B secretion, AlphaLISA, 16 h; active compounds read low; activity change, % at 57.5 µM; 360,000 compounds, 4.7% hits; in the data active = activity change below about -50%; inconclusive = mostly about -30% to -49%
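Secreted IL-1B measured by AlphaLISA bead assay after 16 h compound exposure of THP-1 cells; compounds (final up to 57.5 uM) added 1 h before LPS (250 ng/mL) and ATP (1.25 mM) stimulation; lower signal means less secretion.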
A number is an active result; . = inactive; ? = inconclusive; / = not tested or not shown; [ ] = another dose, or the depositor's remark. Shown are actives, neighbours in structure and some others; about 18% of the full set was active somewhere. Unless noted, calls come from the whole dose curve; as a rule, active = well fitted curve in the direction sought with a large enough effect; inconclusive = small, poorly fitted or top-dose-only effect, or another doubt; inactive = no such curve, though single readings can be large; an effect the other way counts as inactive or inconclusive.

SMILES	HepG2 tox	TDP1 cell noCPT	TDP1 cell CPT	TGFb inhibitor	TDP1 block	IL-1B inflam inh
O=c1c(Cl)c(NCc2ccc(F)cc2)cnn1C12CC3CC(CC(C3)C1)C2	.	16.4µM	16.4µM	.	.	.
COc1cccc(C(=O)C(CCC#N)c2ccccc2)c1 (stereo not drawn)	.	?	.	.	/	.
CCOc1cc(CNCCSc2nnnn2C)cc(Br)c1OCc1ccc(F)cc1	.	?	?	?	.	-87
C[C@H]1C(=O)N(C)CCN1C(=O)c1cccc(OC2CCN(CC(C)(C)C)CC2)c1	.	.	.	.	.	.
COC(=O)[C@@]1(C)[C@H]2C(=O)N(C)C(=O)[C@H]2[C@H]2CN=C(SC)N21	.	.	.	.	.	.
Cn1c2ccccc2c(=O)c2c(=O)n(C3CCCCC3)c(-c3ccco3)nc21	.	?	23.1µM	.	.	.
CCCNC(=O)C1(C)CCCN(Cc2ccccc2F)C1 (stereo not drawn)	.	.	.	.	/	.
CN(C)C(=O)N1CCC(C(=O)NCc2ccc3c(c2)OCO3)CC1	.	.	.	.	.	.
Cc1sc2ncnc(N3CCC(C(=O)Nc4ccc(C#N)cc4)CC3)c2c1C	.	?	?	.	.[0.505 µM]	.
CCN(CCCNC(=O)c1cc2c(=O)[nH]c3ccc(C)cc3c2s1)c1ccc(C)cc1	.	?	?	.	.	/
CC(C)(C)C(=O)N1CCN(C(c2ccccc2)c2ccccc2)CC1	.	18.4µM	?	.	/	.
CCCNC(=O)c1cc(C2CCCCN2C(=O)c2ccccc2)on1 (stereo not drawn)	.	.	.	.	/	.
Cc1cc(C)c(S(=O)(=O)N2CCOC2CNC(=O)C(=O)NCc2ccncc2)c(C)c1 (stereo not drawn)	.	.	.	.	.	.
CC(C)(C)c1ccc(OCC(O)CNC(=O)c2ccccc2C(=O)O)cc1 (stereo not drawn)	.	?	.	.	/	.
Cc1noc(C(=O)NCc2ccccc2)c1Cl	.	.	.	.	.	.
CC(=O)c1ccc(Nc2nc(C(N)Cc3ccc(C(F)(F)F)cc3)cs2)cc1 (stereo not drawn)	.	16µM	15µM	?	/	?
CC(=O)Nc1cccc(-c2nc3ccccc3n2C(C)C(=O)NC(C)(C)C)c1 (stereo not drawn)	/	.	?	/	/	.
O=C(N/N=C/c1cc([N+](=O)[O-])ccc1O)c1cccc(NC(=O)c2cccc(Cl)c2)c1	.	3.3µM	5.2µM	.	56µM	.
CC1(C(=O)Nc2cccc(NS(C)(=O)=O)c2)CCN1CCc1ccccc1 (stereo not drawn)	.	?	?	.	/	.
COc1ccc(CC(C)Nc2cccc(SC)c2)cc1 (stereo not drawn)	.	?	.	.	/	.
COc1ccc(C(=O)N2CCC(C)(C(=O)O)C2)cc1OC (stereo not drawn)	.	.	.	.	/	.
CCN(C(=O)c1cn(CC)c(=O)c2cc(OC)c(OC)cc12)c1ccccc1F	.	20.6µM	.	.	.	/
CCN(CC)c1ccc(S(=O)(=O)N2CCCCC2)cc1NC(=O)C1CSC2(C)CCC(=O)N12 (stereo not drawn)	.	9.2µM	?	.	.	-50
COc1cc(C)c(CN2CCC(Cc3ccccc3)CC2)cc1C	.	?	?	.	/	?
CCOC(=O)C1=C(c2ccccc2)OC(N)=C(C#N)C1c1ccncc1 (stereo not drawn)	.	?	23.1µM	.	.	.
COc1cc(NC(=O)CNc2ccc(Cl)c(S(=O)(=O)N3CCOCC3)c2)cc(OC)c1	.	?	?	.	.	.
